Pf growth 48h – P. falciparum growth inhibition at 48 hours (one generation); P. falciparum luciferase growth in erythrocytes, 48 h; Potency, µM (series often up to 28.7 µM), usual class: inhibitors; hit rate 5.9% among 310,000
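Luminescence readout; reporter = integrated firefly luciferase in P. falciparum. RBC culture at 2% hematocrit, 0.1% parasitemia final, 37 C/5% CO2; decreased signal taken as growth inhibition.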
Shiga toxin inh – Shiga toxin inhibition; Vero cells, Shiga toxin protein synthesis inhibition reporter; inhibition, % at 38.7 µM; hit rate 9.2% among 290,000; in the data active means inhibition mostly above about 28%, no sharp cut-off; inactive means mostly below about 43%
Pf growth 96h – P. falciparum growth inhibition at 96 hours; P. falciparum luciferase reporter growth, 96 h; Potency, µM (highest dose often 28.7 µM), usual class: inhibitors; hit rate 6.9% among 320,000
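Luminescence readout: decreased luciferase signal marks inhibited growth of reporter-expressing P. falciparum in infected red cells (2% hematocrit, 0.05% parasitemia final), exposed to compound two generations (96 h, 37 C, 5% CO2).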
Cycloheximide cs – counter-screen hit for Shiga toxin inhibitors, cycloheximide; hit rate 12% among 300,000; max response, %; cell reporter, cycloheximide protein synthesis inhibition counterscreen; in the data active means max response mostly above about 13%, no sharp cut-off; inactive means mostly below about 14%; further: read at 38.3 µM for the half of the compounds with a filed dose
Each line names hits and unclear results; the compound was inactive in the other large screens. A selection: hits, their analogues and other compounds. The true share with any hit is near 21%. Unless noted, the call rests on the fitted dose curve; in most records, active means well fitted inhibition curve with a large enough effect; inconclusive means small, poorly fitted or top-dose-only effect, or another doubt; inactive means no such curve, though single readings can be large or run the other way.

COc1ccc(CNCCC(c2ccc(OC(C)C)cc2)c2ccccc2OC)cc1 (stereo unspecified)	Pf growth 48h inconclusive, Pf growth 96h inconclusive
CN(Cc1nc(C(c2ccccc2)c2ccccc2)no1)CC1COCCO1 (stereo unspecified)	Pf growth 96h inconclusive, Cycloheximide cs 15
CN(C)N(C(=O)c1cc(-c2cccs2)nn1-c1ccccc1)C1CCS(=O)(=O)C1 (stereo unspecified)	Pf growth 48h inconclusive, Pf growth 96h 5.2µM (no result: Shiga toxin inh, Cycloheximide cs)
CN(Cc1ccon1)C(=O)C1CCC(=O)N(Cc2ccc(Cl)cc2)C1 (stereo unspecified)	none
Cc1ccc(Nc2nc(CSc3nnc(-c4ccccc4)n3C)cs2)cc1	Shiga toxin inh 52, Pf growth 96h inconclusive, Cycloheximide cs 32
CCOC(=O)c1sc(Nc2ccc(C)cc2C)nc1C	Pf growth 48h inconclusive, Cycloheximide cs 17.6 (no result: Pf growth 96h)
O=C(Nc1cccc(-n2cnnn2)c1)c1ccoc1COc1ccc(Cl)cc1	Pf growth 48h inconclusive, Pf growth 96h inconclusive
c1cc(-c2noc(CC3CCCCC3)n2)ccn1	Pf growth 48h inconclusive, Shiga toxin inh 122
CCOC(=O)c1ccc(NC(=O)C(=O)NCC2(c3ccc(OC)cc3)CCOCC2)cc1	Pf growth 48h inconclusive, Pf growth 96h inconclusive
CC12CN3CC(C)(CN(C1)C3c1ccccc1F)C2 (stereo unspecified)	Pf growth 48h inconclusive
O=C(NNS(=O)(=O)c1ccccc1F)c1ccccc1-n1cccc1	none
O=C(c1ccccc1)c1ccc2c(c1)OCCOCCOCCO2	Shiga toxin inh 49, Cycloheximide cs 14
COc1ccc(Cl)cc1NC(=O)CN1CCC(NC(=O)C2CC2)CC1	Pf growth 48h inconclusive
CN(Cc1ccccc1)c1ccc2nnc(-c3ccccc3)n2n1	Pf growth 48h 4.1µM, Pf growth 96h inconclusive
N/C(=N\OS(=O)(=O)c1ccc(Cl)cc1)c1cccnc1	Pf growth 96h inconclusive
O=C(O)CN1C(=O)c2ccc(Oc3ccc4c(c3)C(=O)N(CC(=O)O)C4=O)cc2C1=O	Pf growth 48h 2.1µM
O=C(Nc1cccnc1)c1ccc(Cl)c(S(=O)(=O)N2CCCCCC2)c1	Pf growth 48h 10µM, Cycloheximide cs 21 (no result: Pf growth 96h)
CN(C)c1nc(N/N=C/c2c[nH]c3ccccc23)nc(N2CCOCC2)n1	Pf growth 48h inconclusive
O=C1NC(c2ccccc2Cl)Nc2ccccc21 (stereo unspecified)	none
Cc1cc(=O)[nH]c(SCC(=O)Nc2c(C)n(C)n(-c3ccccc3)c2=O)c1C#N	none (no result: Shiga toxin inh, Cycloheximide cs)
CC(=O)c1ccccc1NC(=O)Cn1c(=O)cnc2ccccc21	Pf growth 48h inconclusive, Pf growth 96h inconclusive
CCC(=O)c1ccc(/C=C/c2nc3ccccc3n2C)o1	Shiga toxin inh 66.7, Pf growth 96h inconclusive, Cycloheximide cs 29.9
OCC1CCCCN1CC(O)COC(c1ccc(F)cc1)c1ccc(F)cc1 (stereo unspecified)	Pf growth 48h 9.3µM, Pf growth 96h inconclusive
O=C(O/N=C/c1cccc([N+](=O)[O-])c1)C1CC1	none
N=C1S/C(=C\c2cccc3ccccc23)C(=O)N1c1ccc(F)cc1	Pf growth 48h 11.7µM
COC(=O)c1[nH]c2c(c1C)C(=O)CC(c1cccc(OC)c1)C2 (stereo unspecified)	Pf growth 96h inconclusive (no result: Pf growth 48h)
CCOc1ccccc1N(C)C(=O)Cn1ncc2c([nH]c3ccc(C)cc32)c1=O	Pf growth 96h inconclusive
Cc1nn(C)cc1C(=O)Nc1ccc2c(c1)OCCO2	Shiga toxin inh 71, Cycloheximide cs 43
O=C(NC1CC1)c1ccc2snnc2c1	none
O=C(Cc1csc(-c2ccccc2)n1)NCc1cccs1	Shiga toxin inh 36.9, Cycloheximide cs 24.5
O=C(O)c1ccc(N/N=C/c2ccc(-c3cccc(Cl)c3)o2)cc1	Shiga toxin inh 82, Cycloheximide cs 60
O=C(CSc1ccc(-c2ccccn2)nn1)N1CCCCC1	Shiga toxin inh 72.1, Cycloheximide cs 30.8
Cc1cc(C)cc(OCC(=O)O/N=C(\N)c2ccccc2Cl)c1	none
FC(F)(F)c1cccc(NC(=S)NC(c2ccccc2)c2ccccc2)c1	Pf growth 48h 3.7µM, Pf growth 96h 2.6µM

Assay outcomes as filed in PubChem.
